From PubChem BioAssay AID463173 (ICCB-Longwood Screening Facility, Harvard Medical School, 2010) come the findings set out here.

Molecules are shown by their SMILES. About 4,300 (8.3%) of roughly 52,000 compounds were called active. Cut-off read from the data, not from the text of the source: active = survival mostly below about 52% (no sharp cut-off); inactive = mostly above about 56%. Many of the other results were omitted from the sample, so actives are more common in it than they were.

The experiment concerns DeltatarO mutant. The experiment in a line: growth inhibition of S. aureus wild type versus tarO mutant, primary screen, teichoic acid synthesis inhibitors, RN4220, OD600 (AID 463173). To be noted: OD600, 18 h, active compounds read low, screened at 18.75 µg/mL (by protocol).
On to `COC(=O)c1cnc(N2CCN(c3ccc(OC)cc3)CC2)c2ccccc12`, for which the survival is 62% (inactive). For the compound `COc1ccc(-c2noc(-c3ccc(NCCc4ccccc4)c([N+](=O)[O-])c3)n2)cc1`, the survival is 42% (active). For the compound `Cc1ccc(CNc2nc3c(c(=O)n(C)c(=O)n3C)n2Cc2ccc(Cl)cc2)cc1`, the survival was 54% (inactive). The figure for `Cc1ccc(CNC(=O)c2ccc3c(c2)N(Cc2ccccc2Cl)C(=O)CS3)cc1` is 50% (inactive); for `COc1cc(C(=O)Nc2cccc(OCc3cc(=O)n4cc(C)sc4n3)c2)cc(OC)c1OC` it is 90% (inactive); for `CC1CCN(CC(=O)O)CC1` it is 99% (inactive). The figure for `Cc1ccccc1Cn1c(SCc2ccc(C(=O)NCCc3ccccc3)cc2)nc2ccncc21` is 82% (inactive); for `O=C(Nc1ccc2oc(-c3cccnc3)nc2c1)c1ccc(-c2ccc(Cl)cc2)o1` it is 73% (inactive); for `Cc1ccc(Nc2c(-c3ccc(C)s3)nc3ncccn23)cc1` it is 9% (active). `Cc1ccc(Nc2c(-c3cccnc3)nc3ccc(Br)cn23)cc1`: the survival was 80% (inactive). The figure for `Cc1cc(Br)ccc1NC(=O)C1(S(=O)(=O)c2ccc(Cl)cc2)CC1` is 62% (inactive); for `CC(Sc1cn(CCNC(=O)c2ccccc2F)c2ccccc12)c1ccccc1` (stereo not given) it is 42% (active).

Consider `CCOc1ccc(Nc2sc(C(=O)c3ccc(F)cc3)c(N)c2S(=O)(=O)c2ccc(C)cc2)cc1`, for which the survival was 52% (active). The figure for `Cc1ccc(-c2nc(NC(=O)CSc3ncnc4sc5c(c34)CCC(C)C5)ns2)cc1` (stereo not given) is 69% (inactive); for `Cc1cc(NC(=O)CCCn2c(C)c3cnn(-c4ccccc4)c(=O)c3c2C)ccc1Br` it is 71% (inactive). In the case of `COc1ccc(S(=O)(=O)N(C)C2CCCCC2)cc1`, the survival was 85% (inactive). Turning to `CCOc1ccccc1CNC(=O)C1CCN(S(=O)(=O)c2ccc3[nH]c(=O)ccc3c2)CC1`, the survival was 25% (active).

In the case of `COc1ccc(N2CCN(C(=O)CS(=O)(=O)c3cccc4nsnc34)CC2)cc1`, the survival was 107% (inactive). The result for `CCOC(=O)c1ccc(CN(Cc2ccccc2C)S(=O)(=O)c2ccc(F)c(C)c2)cc1` reads 80% (inactive); that for `COc1cc(OC)c(NC(=O)c2cc(C)nc3c2c(C)nn3-c2ccc(C)cc2)cc1Cl`, 103% (inactive).

As to `CC(=O)c1ccc(NC(=O)c2cc(C)nc3c2c(C)nn3-c2ccc(C)cc2)cc1`, the survival is 102% (inactive). The figure for `CC1=C(C(=O)OC2CCCCCC2)C(c2cccc(F)c2F)CC(=O)N1` (stereo not given) is 128% (inactive); for `Cc1ccc(S(=O)(=O)CCC(=O)N2CCN(c3nc4c(C)c(Cl)ccc4s3)CC2)cc1` it is 72% (inactive); for `CCCCNC(=O)c1ccc2c(c1)N(Cc1ccc(F)cc1)C(=O)c1ccccc1S2=O` (stereo not given) it is 65% (inactive). Take `COc1cccc2c1Oc1ncccc1N(C(=O)CCC(=O)NCc1ccc(OC(C)C)cc1)C2`: the survival was 83% (inactive). The figure for `COc1ccc(CCNC(=O)c2nc(SCc3ccc(C)cc3)ncc2Cl)cc1OC` is 65% (inactive); for `O=C(Nc1ccc2oc(-c3cccc4c(Br)cccc34)nc2c1)c1ccc(Br)cc1` it is 71% (inactive); for `COC(=O)C1C(=O)NC(S)=C(C#N)C1c1ccccc1Cl` (stereo not given) it is 89% (inactive). The result for `COc1ccc(C(C)=O)cc1CSc1nc(NCc2ccc(Cl)cc2)c2ccccc2n1` reads 8% (active). The result for `Nc1nc(SCC(=O)N(CCO)CCO)nc2sc3c(c12)CCCC3` reads 110% (inactive); that for `O=C(CC1(c2ccc(Cl)cc2)C(=O)c2ccccc2C1=O)N1CCOCC1`, 79% (inactive); that for `COc1ccc(C(C(=O)NC2CCCC2)N(Cc2ccc(C)cc2)C(=O)c2ccn[nH]2)cc1OC` (stereo not given), 104% (inactive). With `Cc1cccc(OC2CCS(=O)(=O)C2)c1` (stereo not given), the survival was 87% (inactive).

In the case of `COc1ccc(Cl)cc1NC(=O)CSc1nnc(C)n2c1cc1sccc12`, the survival was 68% (inactive). The figure for `Cc1ccc(S(=O)(=O)c2nc(-c3cccc(C)c3)oc2N2CCCCC2)cc1` is 6% (active); for `CC(C)C[C@H](N)c1nnc(SCc2ccc(Cl)cc2Cl)o1` it is 38% (active). The figure for `Cc1cccc(-n2c(C)nc3cc(C(=O)NCCC4=CCCCC4)ccc32)c1` is 71% (inactive); for `O=C(NCc1ccc(Cl)cc1)c1ccc2oc(=O)n(Cc3ccccc3)c2c1` it is 109% (inactive); for `COC(=O)CNC(=O)c1cc2sccc2n1Cc1ccccc1` it is 97% (inactive). As to `CCC(=O)Nc1sc2c(c1C(=O)Nc1ccc(OC)cc1)CCC(C(C)(C)C)C2` (stereo not given), the survival was 13% (active). The figure for `COc1ccc(OC)c(C(=O)CC2(O)C(=O)N(Cc3ccccc3C)c3ccccc32)c1` (stereo not given) is 165% (inactive); for `CCOC(=O)c1c(C)oc2ccc(N(C(=O)c3ccncc3)S(=O)(=O)c3ccc(F)cc3C)cc12` it is 79% (inactive); for `CCCS(=O)(=O)N1CC(=O)N(c2ccccc2C)C(C)(C(=O)NC2CCCCC2)C1` (stereo not given) it is 75% (inactive). The result for `O=C(CN1C(=O)COc2ccc(S(=O)(=O)N3CCOCC3)cc21)N1CCN(c2ccc(F)cc2)CC1` reads 99% (inactive). The figure for `O=C(CC1N=C2c3ccccc3N=C(SCc3ccccc3Cl)N2C1=O)NCc1cccs1` (stereo not given) is 66% (inactive); for `CCN(CC)C(=O)c1sc2c(c1C)c(=O)n(CCc1ccccc1)c(=O)n2Cc1ccc(F)cc1Cl` it is 89% (inactive). Turning to `CC1=C(c2ccc(C)cc2)S(=O)(=O)NC1=NCCCN1CCN(c2ccccc2F)CC1`, the survival was 74% (inactive). The result for `CC(C)CCn1c(=O)c2sccc2n2c(CCCC(=O)NC(C)c3ccccc3)nnc12` (stereo not given) reads 88% (inactive); that for `COc1ccc(Cn2c(SCC(=O)NCc3ccccc3)nc3ccccc32)cc1`, 117% (inactive); that for `CCOc1ccc(C2C(=O)N(C3CCCCC3)CC(=O)N2C2CCCC2)cc1OC` (stereo not given), 71% (inactive).

In the case of `Cc1ccc(C)c(CSC2=NC(C)(C)Nc3ccccc32)c1`, the survival is 80% (inactive). The result for `COc1ccc(CCN2C(=O)CN(C3CCCCCC3)C(=O)C2c2ccc(C)cc2)cc1OC` (stereo not given) reads 92% (inactive). The result for `CCc1ccc(N2C(=O)CSC23C(=O)N(Cc2cccc(F)c2)c2ccccc23)cc1` (stereo not given) reads 124% (inactive); that for `Cc1ccc(NC(=O)c2nc(S(C)(=O)=O)ncc2N(Cc2ccc(C(C)(C)C)cc2)Cc2ccco2)cc1C`, 52% (inactive). For the compound `CSc1nn(Cc2cccc(F)c2)c(N(C(C)=O)C(C)=O)c1S(=O)(=O)c1ccccc1`, the survival is 84% (inactive). As to `CCC1CN(C(=O)NCc2ccc(C)cc2)c2cc(C)ccc2O1` (stereo not given), the survival was 54% (inactive). The figure for `O=C(Cn1nnc2sc3c(c2c1=O)CCCC3)Nc1ccc(F)c(Cl)c1` is 36% (active); for `Cn1c(=O)c2c([nH]c(=O)n2Cc2ccc(Cl)cc2Cl)n(C)c1=O` it is 42% (active).

`CC(C)(C)OC(=O)N1CCC(c2c(C(=O)NCCN3CCC(Cc4ccccc4)CC3)cnn2-c2ccccc2)CC1`: the survival was 80% (inactive). The figure for `O=C(Nc1ccc(NC(=O)c2ccccc2F)cn1)c1ccco1` is 82% (inactive).
